Test results from PubChem BioAssay (NCATS).
Records with an inconclusive call do not appear. A call without a number means that no potency is given here. Calls of active or inactive are those of the source. The call rests on the fitted dose curve; in most records, active means well fitted cell-killing curve with a large enough effect; inconclusive means small, poorly fitted or top-dose-only effect, or effect the other way; inactive means no such curve, though single readings can be large or run the other way.
Potency means the concentration at half of the fitted maximal effect.

Test: Viability qHTS for spleen associated tyrosine kinase inhibitor (SYKi) drug resistant MV4-11 cells (AID 1963824); further: nearly all actives have a fitted effect of over 35% in size
Conditions: SYKi-resistant MV4-11 viability, CellTiter-Glo, 72 h; series mostly up to 45 µM
Outline: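 SYK inhibitor-resistant MV4-11 AML cells, 500 per well, added to predispensed compounds and incubated 72 hr at 37 C, 5% CO2. Viability measured by CellTiter-Glo luminescence after 10 min at room temperature.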
With `CSc1nc(N)cc(Oc2ccc(-c3nc(Nc4cccc(C(F)(F)F)c4)n[nH]3)cc2)n1` the Potency was 1.03 µM (active). In the case of `C=C1[C@@H]2CC[C@@]3(C)[C@H](c4ccoc4)OC(=O)C[C@]13O[C@H]1CC(=O)C(C)(C)[C@H](C(O)C(=O)OC)[C@]12C` (stereo partly specified), the Potency is reported as “inactive”. With `CC(O)CO[C@@H]1O[C@H](CO)[C@@H](O)[C@H](O)[C@H]1O` (stereo partly specified) the Potency was “inactive”. In the case of `COc1c2ccoc2cc2oc(CO[C@@H]3O[C@H](CO)[C@@H](O)[C@H](O)[C@H]3O)cc(=O)c12`, the Potency is reported as “inactive”. In the case of `Cc1ccc(C(=O)N(CCCN)C(c2oc3cc(Cl)ccc3c(=O)c2Cc2ccccc2)C(C)C)cc1` (stereo unspecified), the Potency is reported as “inactive”. With `COc1cc(C(=O)OCCCN2CCCN(CCCOC(=O)c3cc(OC)c(OC)c(OC)c3)CC2)cc(OC)c1OC` the Potency was 21.1 µM (active).
